# In PubChem BioAssay AID1865 (National Center for Advancing Translational Sciences (NCATS), 2009):
# “And” between values parts separate entries of the source, which are not always exact repeats. Equal values may be shown once. Screen size: about 280,000 compounds; about 540 (0.19%) were called active. Inconclusive results (about 2%) are left out. Calls follow the shape of the dose curve; as a rule, active = well fitted activation curve with a large enough effect; inconclusive = small, poorly fitted or top-dose-only effect; inactive = flat fitted curve, though single readings scatter. This excerpt belongs to a sample that is enriched for actives. Where a structure was tested more than once in an assay, its records may differ in their call.
# Test: Quantitative High-Throughput Screen for Regulators of Epigenetic Control; also: nearly all actives have a fitted effect of over 60% in size; as to GFP activation: % of control where 0% means no effect
# Details: murine LDR cells, GFP reporter derepression, 30 h; series mostly up to 53.9 µM; GFP activation: at the top concentration
# From the text: NIH Molecular Libraries Screening Centers Network [MLPCN] NIH Chemical Genomics Center [NCGC] MLSCN Grant: 1 X01 MH079860-01 Assay Provider: Elisabeth D. Martinez, University of Texas SW Medical Center NCGC Assay Overview: The Locus Derepression (LDR) assay detects the derepression or induction of a GFP reporter that is stably integrated in a genomic region of murine cells that is presumably silenced. Transcription of the GFP reporter is controlled by a CMV promoter, which normally is constitutively active. However, this cell line, termed LDR, was selected for lack of constitutive production of GFP. GFP production can be induced by incubating the cells with histone deacetylase or DNA methyltransferase inhibitors (Martinez et al., 2006). Compounds that derepress or induce this reporter locus are identified by enumerating GFP positive cells using a laser-scanning microplate cytometer (Auld et al., 2006). This assay was screened against the MLSMR earlier (AID 597; (Johnson et al., 2008) and has been rescreened here against the expanded collection.
# NCGC Assay Protocol Summary: Three hundred LDR cells in 5 uL per well were dispensed into black, clear-bottom 1536-well plates. Twenty-three nL compound was transferred to the assay plate and cells were incubated 30 hours at 37 C. Medium was removed, cells were washed two times with PBS, and GFP-positive cells were enumerated as fluorescent objects between the sizes of 20 to 120 um width and depth using an Acumen Explorer. References Auld, DS, Johnson, RL, Zhang, YQ, Veith, H, Jadhav, A, Yasgar, A, Simeonov, A, Zheng, W, Martinez, ED, Westwick, JK, Austin, CP, Inglese, J (2006). Fluorescent protein-based cellular assays analyzed by laser-scanning microplate cytometry in 1536-well plate format. Methods Enzymol 414: 566-89. Johnson, RL, Huang, W, Jadhav, A, Austin, CP, Inglese, J, Martinez, ED (2008). A quantitative high-throughput screen identifies potential epigenetic modulators of gene expression. Anal Biochem 375: 237-48. Martinez, ED, Dull, AB, Beutler, JA, Hager, GL (2006). High-content fluorescence-based screening for epigenetic modulators. Methods Enzymol 414: 21-36.
# Potency is read from the fitted curve at half-maximal effect.
Compound,Potency,GFP activation
C[C@@]12CC[C@H]3[C@@H](CC[C@]4(O)C[C@H](O)CC[C@@]34C=O)[C@]1(O)CC[C@@H]2C1=CC(=O)OC1,–,4.11% [at 16.9 µM] (inactive)
CC(C)(Cc1c[nH]c2ccc(Cl)cc12)NCCOc1ccccc1OCC1CC1,inactive,–
NC[C@H](O)c1ccc(O)cc1,–,1.37% [at 16.9 µM] (inactive)
CC1=CC(=Cc2sc3ccccc3[n+]2C)C=C(C)O1,11.2 µM (active),–
COc1ccccc1-c1[se]c2ccccc2c1I,–,0.901% (inactive)
Fc1ccc(C(OCCN2CCN(C/C=C\c3ccccc3)CC2)c2ccc(F)cc2)cc1,–,3.24% (inactive)
CC(=O)c1c(O)c(C)c(O)c(Cc2c(O)c3c(c(C(=O)/C=C\c4ccccc4)c2O)OC(C)(C)C=C3)c1O,–,-2.7% (inactive)
CCCCCCCCc1[se]c2ccccc2c1Br,–,5.52% (inactive)
C[C@]12CC[C@H](O)C[C@@H]1CC[C@H]1[C@H]2CC[C@]2(C)C(=O)CC[C@@H]12,inactive,–
COc1cc(Cn2c(N)c(C(=O)NCc3ccco3)c3nc4ccccc4nc32)cc(OC)c1OC,–,1.22% (inactive)
CCOc1ccc(CNC(=O)c2cccc(Nc3nc4ccccc4n4nnnc34)c2)cc1OC,20 µM (active),–
CCCn1c(C(=O)c2ccccc2OC)nc2ccccc21,–,-2.57% (inactive)
CC(C)(O)c1[se]c2ccccc2c1I,–,3.15% (inactive)
N#CC(C#N)=Cc1cc(O)c(O)c([N+](=O)[O-])c1,inactive and 17.8 µM (active),–
CN[C@@H]1C[C@H]2O[C@@](C)([C@@H]1OC)n1c3ccccc3c3c4c(c5c6ccccc6n2c5c31)C(=O)NC4,inactive,–
